Test results reported in PubChem BioAssay AID1508601 (ICCB-Longwood Screening Facility, Harvard Medical School, 2020).
Out of some 5,700 compounds screened, about 85 (1%) were called active. Cut-off read from the data, not from the text of the source: active = p53-positive nuclei above about 36% (passing the limit was not always enough); inactive = the rest. The sample as a whole holds a higher share of actives than the screen did.

Assays:
[1] = p53 stabilisation in HPV-positive human cells, imaging, p53-positive nuclei imaging, 24 h, 48 h (AID 1508601); conditions: 24/48 h
[2] = molecular target: Cellular tumor antigen p53 (Homo sapiens) (UniProt P04637); assay: as above; conditions: 24/48 h, stronger effect = higher value
Cellular tumor antigen p53 (Homo sapiens), sequence (P04637 whole entry, looked up): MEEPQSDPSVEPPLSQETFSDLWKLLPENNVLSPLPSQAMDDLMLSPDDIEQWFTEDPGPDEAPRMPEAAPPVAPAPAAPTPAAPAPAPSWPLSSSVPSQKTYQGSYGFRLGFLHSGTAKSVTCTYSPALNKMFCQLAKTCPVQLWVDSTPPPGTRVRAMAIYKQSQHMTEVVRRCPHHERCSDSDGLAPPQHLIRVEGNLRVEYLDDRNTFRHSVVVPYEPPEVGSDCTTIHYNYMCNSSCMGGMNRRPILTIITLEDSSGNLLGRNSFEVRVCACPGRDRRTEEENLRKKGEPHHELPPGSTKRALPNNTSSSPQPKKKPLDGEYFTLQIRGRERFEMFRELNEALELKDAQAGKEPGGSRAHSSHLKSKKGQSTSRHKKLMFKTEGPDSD

[3] = measured here: cell number at 24 h, Library stock concentration: 80 uM
[4] = measured here: cell number at 24 h, Library stock concentration: 400 uM
[5] = measured here: cell number at 24 h, Library stock concentration: 2 mM
[6] = measured here: cell number at 24 h, Library stock concentration: 3.33 mM
[7] = measured here: cell number at 24 h, Library stock concentration: 10 mM
[8] = measured here: cell number at 48 h, Library stock concentration: 80 uM
[9] = measured here: cell number at 48 h, Library stock concentration: 400 uM
[10] = measured here: cell number at 48 h, Library stock concentration: 2 mM
[11] = measured here: cell number at 48 h, Library stock concentration: 3.33 mM
[12] = measured here: cell number at 48 h, Library stock concentration: 10 mM
[13] = Library stock concentration: 80 uM
[14] = Library stock concentration: 400 uM
[15] = Library stock concentration: 2 mM
[16] = Library stock concentration: 3.33 mM
[17] = Library stock concentration: 10 mM
[18] = measured here: p53 positive nuclei at 24 h, Library stock concentration: 80 uM
[19] = measured here: p53 positive nuclei at 24 h, Library stock concentration: 400 uM
[20] = measured here: p53 positive nuclei at 24 h, Library stock concentration: 2 mM
[21] = measured here: p53 positive nuclei at 24 h, Library stock concentration: 3.33 mM
[22] = measured here: p53 positive nuclei at 24 h, Library stock concentration: 10 mM
[23] = measured here: cell number at 24 h, concentration not given here
[24] = measured here: cell number at 48 h, concentration not given here
[25] = measured here: p53 positive nuclei at 24 h, concentration not given here

## CN1CCC(c2c(O)cc(O)c3c(=O)cc(-c4ccccc4Cl)oc23)C1CO (centres undefined)
[1]; [3]
  nuclei count, normalised: 103%
[1]; [4]
  nuclei count, normalised: 85.7%
[1]; [5]
  nuclei count, normalised: 35.8%
[1]; [6]
  nuclei count, normalised: 33.3%
[1]; [7]
  nuclei count, normalised: 24.1%
[1]; [8]
  nuclei count, normalised: 106%
[1]; [9]
  nuclei count, normalised: 84.1%
[1]; [10]
  nuclei count, normalised: 23.2%
[1]; [11]
  nuclei count, normalised: 26.2%
[1]; [12]
  nuclei count, normalised: 17.3%
[2]; [13]
  p53-positive nuclei, normalised: 0.295% (inactive)
[2]; [14]
  p53-positive nuclei, normalised: 16% (inactive)
[2]; [15]
  p53-positive nuclei, normalised: 66% (active)
[2]; [16]
  p53-positive nuclei, normalised: 49.6% (inactive)
[2]; [17]
  p53-positive nuclei, normalised: 30.8% (inactive)
[2]; [18]
  p53-positive nuclei, normalised: 0.32%
[2]; [19]
  p53-positive nuclei, normalised: 6.89%
[2]; [20]
  p53-positive nuclei, normalised: 3.25%
[2]; [21]
  p53-positive nuclei, normalised: 3.39%
[2]; [22]
  p53-positive nuclei, normalised: 6.32%

## CN1CCC(c2c(O)cc(O)c3c(=O)cc(-c4ccccc4Cl)oc23)C(O)C1 (centres undefined)
[1]; [3]
  nuclei count, normalised: 79.6%
[1]; [4]
  nuclei count, normalised: 49.2%
[1]; [5]
  nuclei count, normalised: 29.8%
[1]; [7]
  nuclei count, normalised: 27.6%
[1]; [8]
  nuclei count, normalised: 57.1%
[1]; [9]
  nuclei count, normalised: 29.5%
[1]; [10]
  nuclei count, normalised: 16%
[1]; [12]
  nuclei count, normalised: 17.8%
[2]; [13]
  p53-positive nuclei, normalised: 5.98% (inactive)
[2]; [14]
  p53-positive nuclei, normalised: 41.3% (inactive)
[2]; [15]
  p53-positive nuclei, normalised: 13.9% (inactive)
[2]; [17]
  p53-positive nuclei, normalised: 7.27% (inactive)
[2]; [18]
  p53-positive nuclei, normalised: 1.3%
[2]; [19]
  p53-positive nuclei, normalised: 7.22%
[2]; [20]
  p53-positive nuclei, normalised: 0.675%
[2]; [22]
  p53-positive nuclei, normalised: 0.446%

## CN1CC[C@H](c2c(O)cc(O)c3c(=O)cc(-c4ccccc4Cl)oc23)C(O)C1 (some centres undefined)
[1]; [3]
  nuclei count, normalised: 104%
[1]; [4]
  nuclei count, normalised: 38.3%
[1]; [5]
  nuclei count, normalised: 28.8%
[1]; [6]
  nuclei count, normalised: 19.7%
[1]; [7]
  nuclei count, normalised: 27.3%
[1]; [8]
  nuclei count, normalised: 113%
[1]; [9]
  nuclei count, normalised: 25.6%
[1]; [10]
  nuclei count, normalised: 21.8%
[1]; [11]
  nuclei count, normalised: 16%
[1]; [12]
  nuclei count, normalised: 20.2%
[2]; [13]
  p53-positive nuclei, normalised: 0.113% (inactive)
[2]; [14]
  p53-positive nuclei, normalised: 48.4% (inactive)
[2]; [15]
  p53-positive nuclei, normalised: 4.92% (inactive)
[2]; [16]
  p53-positive nuclei, normalised: 8.28% (inactive)
[2]; [17]
  p53-positive nuclei, normalised: 4.03% (inactive)
[2]; [18]
  p53-positive nuclei, normalised: -0.107%
[2]; [19]
  p53-positive nuclei, normalised: 2.03%
[2]; [20]
  p53-positive nuclei, normalised: 0.196%
[2]; [21]
  p53-positive nuclei, normalised: 0.472%
[2]; [22]
  p53-positive nuclei, normalised: 0.419%

## CCCCC[C@H](O)/C=C/[C@@H]1[C@@H](C/C=C\CCCC(=O)NCC)[C@@H](O)C[C@H]1O
[1]; [23]
  nuclei count, normalised: 106%
[1]; [24]
  nuclei count, normalised: 102%
[2]; concentration not given here
  p53-positive nuclei, normalised: 0.015% (inactive)
[2]; [25]
  p53-positive nuclei, normalised: -0.0692%

## O=C(/C=C/c1cccc(C(=O)NO)c1)NO
[1]; [23]
  nuclei count, normalised: 114%
[1]; [24]
  nuclei count, normalised: 107%
[2]; concentration not given here
  p53-positive nuclei, normalised: 0.114% (inactive)
[2]; [25]
  p53-positive nuclei, normalised: 0.124%

## O=C(C=Cc1cccc(S(=O)(=O)Nc2ccccc2)c1)NO
[1]; [3]
  nuclei count, normalised: 108%
[1]; [4]
  nuclei count, normalised: 107%
[1]; [5]
  nuclei count, normalised: 94.6%
[1]; [6]
  nuclei count, normalised: 58%
[1]; [7]
  nuclei count, normalised: 52.5%
[1]; [8]
  nuclei count, normalised: 101%
[1]; [9]
  nuclei count, normalised: 95.8%
[1]; [10]
  nuclei count, normalised: 77.3%
[1]; [11]
  nuclei count, normalised: 40.2%
[1]; [12]
  nuclei count, normalised: 30.4%
[2]; [13]
  p53-positive nuclei, normalised: 3.46% (inactive)
[2]; [14]
  p53-positive nuclei, normalised: 0.535% (inactive)
[2]; [15]
  p53-positive nuclei, normalised: 5.33% (inactive)
[2]; [16]
  p53-positive nuclei, normalised: 46% (active)
[2]; [17]
  p53-positive nuclei, normalised: 76% (active)
[2]; [18]
  p53-positive nuclei, normalised: 0.856%
[2]; [19]
  p53-positive nuclei, normalised: 1.2%
[2]; [20]
  p53-positive nuclei, normalised: 10.1%
[2]; [21]
  p53-positive nuclei, normalised: 51%
[2]; [22]
  p53-positive nuclei, normalised: 64.7%

## O=S(=O)(NO)c1ccccc1
[1]; [23]
  nuclei count, normalised: 71.3%
[1]; [24]
  nuclei count, normalised: 77%
[2]; concentration not given here
  p53-positive nuclei, normalised: 0.0111% (inactive)
[2]; [25]
  p53-positive nuclei, normalised: -0.0732%

## CCCCCCCCc1cccc(NC(=O)C(N)COP(=O)(O)O)c1 (centres undefined)
[1]; measured here: cell number at 24 h, Library stock concentration: 46 uM
  nuclei count, normalised: 114%
[1]; measured here: cell number at 24 h, Library stock concentration: 278 uM
  nuclei count, normalised: 118%
[1]; measured here: cell number at 24 h, Library stock concentration: 1.67 mM
  nuclei count, normalised: 113%
[1]; [7]
  nuclei count, normalised: 108%
[1]; measured here: cell number at 48 h, Library stock concentration: 46 uM
  nuclei count, normalised: 110%
[1]; measured here: cell number at 48 h, Library stock concentration: 278 uM
  nuclei count, normalised: 108%
[1]; measured here: cell number at 48 h, Library stock concentration: 1.67 mM
  nuclei count, normalised: 107%
[1]; [12]
  nuclei count, normalised: 101%
[2]; Library stock concentration: 46 uM
  p53-positive nuclei, normalised: -0.108% (inactive)
[2]; Library stock concentration: 278 uM
  p53-positive nuclei, normalised: 0.0439% (inactive)
[2]; Library stock concentration: 1.67 mM
  p53-positive nuclei, normalised: -0.101% (inactive)
[2]; [17]
  p53-positive nuclei, normalised: -0.166% (inactive)
[2]; measured here: p53 positive nuclei at 24 h, Library stock concentration: 46 uM
  p53-positive nuclei, normalised: 0.0125%
[2]; measured here: p53 positive nuclei at 24 h, Library stock concentration: 278 uM
  p53-positive nuclei, normalised: -0.0546%
[2]; measured here: p53 positive nuclei at 24 h, Library stock concentration: 1.67 mM
  p53-positive nuclei, normalised: -0.0401%
[2]; [22]
  p53-positive nuclei, normalised: -0.218%
